In PubChem BioAssay (NCI) one finds growth inhibition data, which are given here for 37 compounds.

This is part of a sample that, as a whole, favours compounds with a hit. Of some 79,000 tested, about 15% had one in any assay. A number with no mark means an inactive call. Calls of active or inactive are those of the source. Rule as the data show it: active = growth inhibition above about 70%; inactive = the rest.

Test [1] in a line: NCI Yeast Anticancer Drug Screen. Data for the rad50 strain (AID 155).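 Also: 0% = growth of vehicle-only cultures of the same strain.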 Conditions: S. cerevisiae rad50 strain growth inhibition; at 50.0 µM; stronger effect = higher value. Summed up: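 Relative growth inhibition (compound vs vehicle) was measured in yeast with a defined repair-gene alteration.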
Test [2] can be described thus: NCI Yeast Anticancer Drug Screen. Data for the mec2-1 strain (AID 157). Conditions: S. cerevisiae mec2-1 strain, at 50.0 µM, stronger effect = higher value. Summed up: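 Readout is yeast growth inhibition, normalised to vehicle-treated controls, in the mec2-1 strain exposed to compound.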
Test [3] in a line: NCI Yeast Anticancer Drug Screen. Data for the sgs1 mgt1 strain (AID 161).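 Also: 0% = growth of cultures given vehicle only.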 As to conditions: S. cerevisiae sgs1 mgt1 strain, at 50.0 µM, stronger effect = higher value. Summed up:
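Percent growth inhibition was derived by comparing compound-exposed mutant yeast with vehicle-exposed cultures. The strain carries alterations in DNA damage repair.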

A short description of test [4]: NCI Yeast Anticancer Drug Screen. Data for the cln2 rad14 strain (AID 165).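 Also: 0% = growth equal to vehicle treated cultures.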 Conditions: S. cerevisiae cln2 rad14 strain, at 50.0 µM, stronger effect = higher value. In a few lines: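 Relative to vehicle controls, growth inhibition of compound-treated cln2 rad14 yeast was recorded.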
A short description of test [5]: NCI Yeast Anticancer Drug Screen. Data for the bub3 strain (AID 167). Conditions: S. cerevisiae bub3 mutant strain, at 50.0 µM, stronger effect = higher value. In a few lines: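 Screening used yeast with an engineered genetic alteration affecting cell cycle control. Compound-exposed cultures were compared with vehicle cultures, and reduced growth was taken as inhibition.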

A short description of test [6]: NCI Yeast Anticancer Drug Screen. Data for the mlh1 rad18 strain (AID 175). Conditions: S. cerevisiae mlh1 rad18 strain growth inhibition; at 50.0 µM; stronger effect = higher value. Summed up:
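Test agents were incubated with a yeast strain of defined genotype (DNA damage repair defect). Inhibition of growth was derived by comparison with vehicle-exposed cultures.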

`CC(=O)Nc1ccccc1C=O`: the growth inhibition in test [1] is -4.15%; in test [2] it was -7.95%; in test [3], 3.75%; in test [4] it was -15.3%; in test [5], -14.9%; in test [6], -5.55%.
In the case of `CC1NC(C)SC(C)S1` (configuration not stated), the growth inhibition in test [1] was -9.15%; in test [2] it was -23.6%; in test [3], 0.15%; in test [4], -16.1%; in test [5], -0.7%; in test [6], 36.8%.
As to `CN(C1CCCCC1)S(=O)(=O)c1ccc(N)cc1`, the growth inhibition in test [1] is 7.65%; in test [2] it was -3.35%; in test [3] it was 12%; in test [4], 11.4%; in test [5], 5.25%; in test [6] it was 24.5%.
With `COc1ccc(C(c2cc3c(cc2O)OCO3)N2CCN(C(c3ccc(OC)cc3)c3cc4c(cc3O)OCO4)CC2)cc1` (configuration not stated), the growth inhibition in test [1] was 17.1%; in test [2] it was 0%; in test [3] it was 5.05%; in test [4], 15.1%; in test [5], -1.65%; in test [6], 19.8%.
In the case of `CC(NC(=O)C(N)CCC(=O)O)C(=O)NCP(=O)(O)O` (configuration not stated), the growth inhibition in test [1] was -13.1%; in test [2] it was -49%; in test [3], 0.35%; in test [4] it was 26.4%; in test [5], 4.25%; in test [6], 8%.
Consider `O=C(O)C1CCCCC1O` (configuration not stated), for which the growth inhibition was -11.6% in test [1]; 21.1% in test [2]; -5.25% in test [3]; 23.3% in test [4]; 21.4% in test [5]; 1.3% in test [6].
In the case of `C[C@@]12CCC(=O)C=C1CC[C@H]1C2C(=O)C[C@]2(C)C1CC[C@@]2(O)C(=O)COC(=O)CCC(=O)O` (some centres not stated), the growth inhibition in test [1] was 0.1%; in test [2], 10.3%; in test [3], -19.8%; in test [4], 4.45%; in test [5], 6.95%; in test [6], 0.25%.
With `Clc1ccc(C(=C(c2ccc(Cl)cc2)c2ccc(Cl)cc2)c2ccc(Cl)cc2)cc1`, the growth inhibition in test [1] is -3.85%; in test [2] it was 5.4%; in test [3], 3.5%; in test [4] it was -3.35%; in test [5] it was 10.4%; in test [6], -1.45%.
For the compound `Cc1ccc(NC(=O)OCC(COc2ccc(Cl)cc2Cl)OC(=O)Nc2ccc(C)cc2)cc1` (configuration not stated), the growth inhibition is -27.8% in test [1]; -24.9% in test [2]; -0.55% in test [3]; 16.1% in test [4]; 11.2% in test [5]; 9.05% in test [6].
With `CCOC(=O)Nc1nc2ccccc2n1CN1CCN(c2ccccc2)CC1`, the growth inhibition in test [1] is 8.4%; in test [2] it was 7.75%; in test [3], -8.7%; in test [4], 21.3%; in test [5], 45.3%; in test [6] it was 16.9%.
With `C1CC2CC1CC2C1CO1` (configuration not stated), the growth inhibition in test [1] was 3.45%; in test [2], -6.15%; in test [3] it was 4.85%; in test [4], 0.75%; in test [5], 0.5%; in test [6], 4.7%.
Take `CCCCCc1ccc(C)cc1OC(C)=O`: the growth inhibition was 14.1% in test [1]; -1.4% in test [2]; 8.85% in test [3]; -14.1% in test [4]; -2.75% in test [5]; 0.5% in test [6].
Turning to `O=C1NC(=O)C2(CCCC2=Nc2ccc(Br)cc2)C2C=CN(Cc3ccccc3)C=C12` (configuration not stated), the growth inhibition in test [1] is 0.25%; in test [2] it was -4.25%; in test [3], 6.3%; in test [4], 2.4%; in test [5], 3.65%; in test [6], 35.2%.
`O=C(O)CCC1CCc2cccc(O)c2C1=O` (configuration not stated): the growth inhibition in test [1] was 8.4%; in test [2], 3.3%; in test [3], 2.25%; in test [4], 15.6%; in test [5], 6.5%; in test [6], -3.45%.
Turning to `C[Si](C)(CCCOCC1CO1)O[Si](C)(C)CCCOCC1CO1` (configuration not stated), the growth inhibition was 26.9% in test [1]; -29.4% in test [2]; -5.05% in test [3]; 17.6% in test [4]; -8.4% in test [5]; -31.1% in test [6].
In the case of `CCOC(=O)C1=C(C)N(Cc2ccccc2)C(C)=C(C(=O)OCC)C1c1ccccc1O`, the growth inhibition in test [1] is 20.5%; in test [2], 28.2%; in test [3], 20.1%; in test [4] it was 17.6%; in test [5], 30.8%; in test [6], 18.6%.
With `O=C(O)c1c[nH]c2c([N+](=O)[O-])cccc2c1=O`, the growth inhibition was 40.4% in test [1]; 16.5% in test [2]; 30.7% in test [3]; 8.5% in test [4]; 13.6% in test [5]; 28.4% in test [6].
As for `O=C(NC(Cc1ccccc1)C(=O)N1CCOCC1)c1ccccc1` (configuration not stated), the growth inhibition in test [1] was 6.1%; in test [2], 12.6%; in test [3] it was -1.35%; in test [4] it was 3.2%; in test [5] it was 1.85%; in test [6], -0.35%.
Consider `CCOC(=O)C1CN(C)C(=O)C1=O` (configuration not stated), for which the growth inhibition was 17.2% in test [1]; -2.4% in test [2]; 16.6% in test [3]; 2.35% in test [4]; -0.05% in test [5]; 25.9% in test [6].
With `CCOC(=O)C(CCC#N)(CCC#N)C(C)=O`, the growth inhibition in test [1] was -8.5%; in test [2], -1.65%; in test [3], -4.7%; in test [4], -64.8%; in test [5] it was 0.15%; in test [6], 15.1%.
Take `CCc1cc(Cc2cc(CC)c(NC(=O)C(=O)CC(=O)c3sc(-c4cccnc4)nc3C)c(CC)c2)cc(CC)c1NC(=O)C(=O)CC(=O)c1sc(-c2cccnc2)nc1C`: the growth inhibition in test [1] was -26.8%; in test [2], -26.9%; in test [3], -27.8%; in test [4] it was -0.05%; in test [5], -35.9%; in test [6] it was -19.8%.
In the case of `CC1(C)OC2C(O1)[C@H]1OC(C(Cl)(Cl)Cl)=N[C@H]1C(I)[C@H]2N1C(=O)c2ccccc2C1=O` (some centres not stated), the growth inhibition in test [1] is 0.25%; in test [2], -45.9%; in test [3] it was -5.15%; in test [4], -52.6%; in test [5], -5.9%; in test [6], 3.55%.
With `O=C(Oc1ccc2ccccc2c1)c1ccccc1`, the growth inhibition in test [1] is 28.4%; in test [2], 4.4%; in test [3], 28.4%; in test [4], 21.9%; in test [5], 2.7%; in test [6], 10.1%.
As for `C[C@H]1CCCCC[C@@H]2CC(=O)CC2C(=O)CCC(=O)O1` (some centres not stated), the growth inhibition was 17.6% in test [1]; -4.25% in test [2]; -10.6% in test [3]; 8.05% in test [4]; -8.85% in test [5]; 12.7% in test [6].
Turning to `O=C(O)c1ccc([C@@H]2C(=O)N(O)[C@@H]3C=CC[C@@H]32)cc1`, the growth inhibition is -8.4% in test [1]; -12.8% in test [2]; -7.45% in test [3]; 19.7% in test [4]; -14.7% in test [5]; 8.25% in test [6].
`COc1ccc(NC(=O)Nc2cc(C(F)(F)F)ccc2Cl)cc1`: the growth inhibition is 14.6% in test [1]; 16.6% in test [2]; 5.9% in test [3]; -26.1% in test [4]; 2.5% in test [5]; -9.65% in test [6].
Consider `N#CCCOCC(OCCC#N)C(OCCC#N)C(OCCC#N)C(COCCC#N)OCCC#N` (configuration not stated), for which the growth inhibition in test [1] is -9.85%; in test [2] it was -14.6%; in test [3], -13.2%; in test [4] it was 6.15%; in test [5], 6.8%; in test [6], -13.2%.
Consider `CCOC(=O)C(Cc1ccc(Cl)cc1)(Cc1ccc(Cl)cc1)C(=O)OCC`, for which the growth inhibition in test [1] is 0.75%; in test [2] it was -30.4%; in test [3], -18%; in test [4], 6.15%; in test [5], -15.8%; in test [6], -10.7%.
With `CC(=O)O[C@]1(C(C)=O)CC[C@H]2[C@@H]3C[C@H](C)C4=CC(=O)C=C[C@]4(C)[C@@]3(F)[C@@H](O)C[C@@]21C`, the growth inhibition in test [1] is 3.25%; in test [2], -35.4%; in test [3] it was -10.9%; in test [4], -15.4%; in test [5] it was -16.9%; in test [6], 20.8%.
`Cc1cc2[nH]c3c(C#N)c4c(c(=O)n3c2cc1C)CCCC4`: the growth inhibition in test [1] was 10.1%; in test [2], 18.5%; in test [3], -7%; in test [4], 2.75%; in test [5], -5.85%; in test [6], -22.1%.
In the case of `CCCCOS(=O)OCCCC`, the growth inhibition in test [1] was 22.7%; in test [2], 29.5%; in test [3] it was -6.1%; in test [4], 13.2%; in test [5] it was 0.15%; in test [6], -14.8%.
As to `O=C1CCCC1C(=O)c1ccccc1.O=C1CCCC1C(=O)c1ccccc1.[Cu]` (configuration not stated), the growth inhibition in test [1] is 70.9% (active); in test [2] it was 22.1%; in test [3], 88.5% (active); in test [4], 23.7%; in test [5], -2%; in test [6], 52.9%.
Turning to `O=C(Cc1ccccc1)N(c1ccccc1)c1ccccc1`, the growth inhibition in test [1] was 23.5%; in test [2], -9.25%; in test [3] it was 13%; in test [4], 14.7%; in test [5], 49.9%; in test [6], 5.9%.
As for `Cc1cccc(C2(C(=O)O)CCCC2)c1`, the growth inhibition in test [1] is 14.7%; in test [2] it was -5.2%; in test [3] it was 15.9%; in test [4], 39%; in test [5], 24.3%; in test [6], 35.4%.
Consider `CCC(=O)Nc1ccc(F)cc1`, for which the growth inhibition is -4.65% in test [1]; 1.45% in test [2]; -0.45% in test [3]; -27.4% in test [4]; -10.9% in test [5]; 4.3% in test [6].
For the compound `CC1(C)C2CCC1(C)C(NC(=O)COCCOCC(N)=O)C2` (configuration not stated), the growth inhibition in test [1] is -45%; in test [2], -53.1%; in test [3], -52.6%; in test [4] it was -2.55%; in test [5] it was -54.9%; in test [6], -67.3%.
For `CC(C)=C(Cl)c1c(C)cc(C)c(CC(N)=O)c1C`, the growth inhibition in test [1] was -14.1%; in test [2], -3.75%; in test [3], -8.15%; in test [4], -27.2%; in test [5], -9.95%; in test [6], 10.1%.
